Experimental data published in PubChem BioAssay (NCATS).
Results filed as inconclusive are left out. Active and inactive are the calls of the source. Unless noted, calls come from the whole dose curve; as a rule, active = well fitted curve in the direction sought with a large enough effect; inconclusive = small, poorly fitted or top-dose-only effect, or another doubt; inactive = no such curve, though single readings can be large; an effect the other way counts as inactive or inconclusive.

Columns and labels:
[1] = target: Aldehyde dehydrogenase, mitochondrial (Homo sapiens) (UniProt P05091); test: qHTS for Inhibitors of the Aldehyde Dehydrogenase Family (ALDH2) Confirmatory screens (AID 2061303; active = well fitted inhibition curve with a large enough effect; title and protocol of this record describe different tests; note: nearly all actives have a fitted effect of over 45% in size; note: potency is the fitted concentration of half-maximal effect)
[2] = qHTS for Inhibitors of the Aldehyde Dehydrogenase Family (ALDH1A2, ALDH1A3, ALDH2, ALDH3A1) (AID 2061307); note: nearly all actives have a fitted effect of over 50% in size; for Potency: test system not described further here; potency is the fitted concentration of half-maximal effect
[3] = target: Aldehyde dehydrogenase, mitochondrial (Homo sapiens) (UniProt P05091); test: qHTS for Inhibitors of the Aldehyde Dehydrogenase Family (ALDH2) Primary screen (AID 2061308); note: nearly all actives have a fitted effect of over 55% in size; note: potency is the fitted concentration of half-maximal effect
[4] = target: Retinaldehyde dehydrogenase 3 (Homo sapiens) (UniProt P47895); test: qHTS for Inhibitors of the Aldehyde Dehydrogenase Family (ALDH1A3) Confirmatory screens (AID 2061311); note: nearly all actives have a fitted effect of over 60% in size; note: potency is the fitted concentration of half-maximal effect
[5] = target: Retinaldehyde dehydrogenase 3 (Homo sapiens) (UniProt P47895); test: qHTS for Inhibitors of the Aldehyde Dehydrogenase Family (ALDH1A3) Primary screen (AID 2061315)
[6] = target: Aldehyde dehydrogenase 1A1 (Homo sapiens) (UniProt P00352); test: qHTS for Inhibitors of the Aldehyde Dehydrogenase Family (ALDH1A1) Confirmatory screens (AID 2061316); note: nearly all actives have a fitted effect of over 65% in size; note: potency is the fitted concentration of half-maximal effect
[7] = target: Retinal dehydrogenase 2 (Homo sapiens) (UniProt O94788); test: qHTS for Inhibitors of the Aldehyde Dehydrogenase Family (ALDH1A2) Confirmation screens (AID 2061314); note: nearly all actives have a fitted effect of over 65% in size
[8] = target: Retinaldehyde dehydrogenase 3 (Homo sapiens) (UniProt P47895); test: qHTS for Inhibitors of the Aldehyde Dehydrogenase Family (ALDH1A3) Validation screen (AID 2061312); note: nearly all actives have a fitted effect of over 45% in size

Measured: Potency

O=C(Nc1ccc2c(c1)CCC2)Nc1nnc(-c2ccncc2)s1
inactive: [1] | [2] | [3] | [4] | [5]

CC(C)(C)CNc1nc(C#N)nc(Nc2ccccc2)n1
active: [2] 12.7 µM
inactive: [1] | [3] | [4] | [5]

S=C(Nc1cc(Cl)ccn1)N1CCN(c2ccc3ccccc3n2)CC1
inactive: [5]
active: [1] 7.94 µM | [2] 14.1 µM | [3] 1.58 µM | [4] 22.5 µM | [6] 5.65 µM

Cc1ccnc(NC(=S)N2CCN(c3ccc(N)cc3)CC2)c1
inactive: [1] | [2] | [3] | [4] | [5]

O=C(c1ccc(-c2cc(O)c3ncccc3c2)cc1)N1CCNCC1
active: [4] 11.3 µM
not listed: [7] | [8]
inactive: all other assays above

O=C1CCCC2=C1C(c1[nH]ncc1Cl)NC(=S)N2 (stereo not given)
inactive: [1] | [2] | [3] | [4] | [5]

O=C1Cc2cc(S(=O)(=O)N3CCN(c4ccc(C(F)(F)F)cc4)CC3)ccc2N1
not listed: [7] | [8]
inactive: all other assays above

Cc1cccc(-n2cnc3cc(C(=O)N4CCCC(C)(C)C4)ccc32)c1
inactive: [1] | [2] | [3] | [7] | [5]

O=C(NCCc1nc2ccccc2n1CCOc1cccc(Br)c1)C1CCCCC1
inactive: [1] | [2] | [3] | [7] | [5]

CCCCNc1nc(C#N)nc(Nc2ccccc2)n1
active: [1] 2.51 µM | [2] 0.501 µM
inactive: [3] | [7] | [5]

CCc1c(C)sc(NC(=O)C2CCCCC2C(=O)O)c1C(N)=O (stereo not given)
inactive: [1] | [2] | [3] | [7] | [5]

CC1(C)S[C@@H]2[C@H](NC(=O)[C@H](NC(=O)N3CCN(S(C)(=O)=O)C3=O)c3ccccc3)C(=O)N2[C@H]1C(=O)O
not listed: [4]
inactive: all other assays above

CCN(CC)c1cc2c(cc1S(=O)(=O)Nc1ccc(C)c(C)c1)CCC(=O)N2
inactive: [1] | [2] | [3] | [7] | [5]

Cc1cc2c(s1)c(C=O)c(C(=O)NCc1ccccc1F)n2C
active: [2] 1.27 µM
inactive: [1] | [3] | [7] | [5]
